In the library only some 5.1% were active in any assay of this set; here they are far more common.
ROMK primary: ROMK potassium channel modulators, primary screen, cell-based, thallium flux, MLSMR library | ATP-sensitive inward rectifier potassium channel 1 (Homo sapiens), P48048 | Tet-inducible ROMK, thallium flux fluorescence; actives lie on both sides | B-score at 10 µM | 2% of 130,000 active | AID 1918, 2009;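 active = signal ratio slope over the read window, or its plate-corrected B-score, at least 3 SD from the plate mean, either direction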;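 note: B-score of the F/F0 ratio slope over 7 to 12 s after thallium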
RAM inhibit: inhibitors of the yeast RAM network, primary screen, dse1pr::URA3 reporter, 5-FOA selection | S. cerevisiae dse1pr::URA3 reporter, 5-FOA growth OD615, 2 d; analog-sensitive cbk1-as2 kinase mutant strain | inhibition, % at 50 µM | 1.8% of 190,000 active | AID 868, 2007;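 active = inhibition above a set limit, 3 SD over mean compound inhibition, cut at about 8.4% in these data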;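 note: inhibition rescues growth on 5-FOA so higher OD means more RAM inhibition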
S1P3 antag: S1P3 receptor antagonists, primary screen, cell-based; CHO S1P3 NFAT-BLA reporter, FRET fluorescence, antagonist mode; inhibition, % at 4.98 µM; 0.27% of 170,000 active; AID 485, 2006;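 active = inhibition above the plate cutoff, the mean inhibition of test wells on that plate plus 3 SD, cut at about 28% in these data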;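 note: cells challenged with S1P at its EC80 of 0.8 µM; blue over green emission ratio from cleaved BLA substrate after 4 h stimulation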
Cl transport mod: KCC2 cotransporter modulators, thallium flux, primary screen, cell-based, HEK293 KCC2, FluoZin-2 fluorescence, MLSMR; KCC2 cells, thallium flux FluoZin-2 fluorescence; B-score of Tl+ flux slope (higher = more flux/activation; lower = inhibition) at 10 µM; 2.2% of 190,000 active;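 active = thallium flux slope and its plate-corrected score both differing from the plate sample mean at a set confidence after two filtering rounds, in either direction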;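 note: slope of fluorescence scaled to starting intensity during 10 to 20 s after thallium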
S1P4 agonist: S1P4 receptor agonists, primary screen, cell-based. Sphingosine 1-phosphate receptor 4 (Homo sapiens), O95977. S1P4-expressing cell line, agonist reporter assay. 0.35% of 220,000 active. AID 1509, 2009. activation, % at 4.98 µM; in the data active = activation above about 11%
S1P4 antag: S1P4 receptor antagonists, primary screen, cell-based. 0.26% of 220,000 active. Sphingosine 1-phosphate receptor 4 (Homo sapiens), O95977. inhibition, % at 4.98 µM. S1P4-expressing cells, antagonist mode, reporter read-out; in the data active = inhibition above about 29%
KCC2 sec1: KCC2 modulators in sodium-free buffer, confirmation, cell-based, HEK293 KCC2, thallium flux, secondary assay. shares compounds with Cl transport mod. FluoZin2 fluorescence; active compounds read high. normalised thallium flux (F/F0 slope) at 10 µM. 15% of 3,700 active. AID 1713, 2009;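 active = thallium flux slope above the same plate's solvent-only control mean plus 3 SD; inconclusive = the two replicate wells disagree; inactive = no significant difference from solvent-only control wells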
KCC2 bumet counter: thallium flux persisting under bumetanide in KCC2 cells, confirmation, counter-screen for KCC2 modulator project, cell-based, HEK293 KCC2, FluoZin2, secondary assay 3; AID 1714, 2009; HEK293-KCC2 + bumetanide/ouabain; active compounds read high; normalized thallium flux at 10 µM; shares compounds with Cl transport mod; 49% of 3,700 active;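 active = thallium entry rate above the same plate's blocked-transporter control wells by more than 3 SD; inconclusive = the two repeat wells disagree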;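 note: raw slope of fluorescence over initial fluorescence between 10 and 20 s after thallium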
KCC2 secondary2: KCC2 modulators without ouabain present, confirmation, cell-based, HEK293 KCC2, thallium flux, FluoZin2, secondary assay 2 | 23% of 3,700 active | normalized thallium flux at 10 µM | shares compounds with Cl transport mod | thallium flux FluoZin2 fluorescence; actives lie on both sides; F/F0 rise rate, 10–20 s post-thallium;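 active = thallium flux slope more than 3 SD above or below the plate's solvent-only control mean, mostly below; inconclusive = the two repeat wells disagreed; inactive = no significant shift from solvent-only controls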
HEK293 Tl flux: thallium flux modulation in parental HEK cells, confirmation, counter-screen for KCC2 modulator project, cell-based, counterscreen 1; thallium flux rate (normalised fluorescence) at 10 µM; 46% of 3,700 active; HEK293 parental cells, thallium flux FluoZin2, ouabain; baseline-ratio fluorescence slope, 10–20 s after thallium; AID 1716, 2009; shares compounds with Cl transport mod;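 active = thallium flux rate significantly above the same plate's solvent-only control wells, beyond their mean plus 3 SD; inconclusive = the two replicate wells gave conflicting results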
KCC2 retest ouab: KCC2 inhibitors and activators, ouabain retest, confirmation, HEK-KCC2 cells | HEK293-KCC2, thallium flux FluoZin2 fluorescence; bidirectional: low = inhibitor, high = activator | shares compounds with Cl transport mod | 48% of 3,700 active | raw Tl+ flux slope (below DMSO = inhibition, above = activation) at 10 µM;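 active = thallium flux slope beyond 3 SD from same-plate DMSO control mean in most replicates, usually higher, sometimes lower; inconclusive = repeat tests gave conflicting results; inactive = no significant difference from controls in most replicates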;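 note: slope of initial-normalized fluorescence between seconds 10 and 20 after thallium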
HEK293 Tl flux2: native HEK Tl+ uptake effects, second counter-screen – HEK cells, counterscreen 2, counter-screen for KCC2 modulator project, confirmation; shares compounds with Cl transport mod; HEK293 parental, thallium flux FluoZin-2 fluorescence slope; thallium flux slope at 10 µM; 33% of 3,700 active; AID 1718, 2009;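 active = thallium flux slope above the same plate's solvent-control mean plus 3 SD in both duplicate wells; inconclusive = duplicate wells that disagreed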;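 note: run without ouabain in cells lacking the KCC2 cotransporter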
A number is an active result; – = inactive; ? = inconclusive; · = no result shown.

SMILES	ROMK primary	RAM inhibit	S1P3 antag	Cl transport mod	S1P4 agonist	S1P4 antag	KCC2 sec1	KCC2 bumet counter	KCC2 secondary2	HEK293 Tl flux	KCC2 retest ouab	HEK293 Tl flux2
COC(=O)N/N=C/c1c(C)cc(C)cc1C	–	–	–	-5.3	–	–	–	–	–	–	–	–
COc1ccc(C(=O)COc2ncnc3cc(Cl)ccc23)cc1	–	·	–	–	–	–	·	·	·	·	·	·
CCOC(=O)C1CCCN(c2c(NCCCN(CC)c3ccccc3)c(=O)c2=O)C1 (stereo unspecified)	–	–	–	4.6	–	–	–	–	–	–	–	–
CCOc1ccccc1NC(=O)C(Sc1nnnn1C)c1ccccc1 (stereo unspecified)	–	–	–	–	–	–	·	·	·	·	·	·
CCOC(=O)/C(C)=N/NC(=O)c1cccc([N+](=O)[O-])c1	·	–	–	32	–	–	–	0.026	0.04	0.027	0.034	0.022
Clc1ccccc1CSC1=NCCCN1	–	–	·	·	–	–	–	–	–	–	–	–
COc1cc2ccccc2cc1C(=O)NC(=S)Nc1cc(C(=O)O)ccc1C	–	–	–	-6.98	–	–	–	0.00855	–	–	0.0174	–
Cc1ccc(S(=O)(=O)N(C)c2c(C)ccc(S(N)(=O)=O)c2C)cc1	–	–	–	–	–	–	·	·	·	·	·	·
CCC(c1nnnn1Cc1cccs1)N1CCN(c2nc3ccccc3s2)CC1 (stereo unspecified)	·	–	–	-3.99	–	–	–	–	?	0.00633	0.0138	–
Cc1csc2c(SCC(=O)NNC(=O)C(Cl)Cl)ncnc12	·	·	–	–	–	–	·	·	·	·	·	·
Cc1occc1-c1nnc(SCC(=O)c2ccc(F)cc2)n1Cc1ccco1	·	–	–	-3	–	–	–	?	0.023	0.0055	0.011	–
O=C(Nc1ccccc1C(=O)N/N=C/c1ccco1)c1ccc(Cl)cc1	·	–	–	11	–	–	–	0.037	–	0.014	0.029	0.015
C/C(N)=C(/C#N)C(=O)CSc1nnc(SCc2ccc(Cl)cc2)s1	–	–	–	·	–	–	–	–	–	–	?	–
COC(=O)N1[C@H](C)C=C[C@]1(Cc1ccccc1)C(=O)O	–	–	–	–	–	–	·	·	·	·	·	·
O=C(Nc1ccccc1F)c1ccc(CSc2ccccc2)o1	·	–	–	-5.1	–	–	–	–	0.025	–	0.013	–
O=C(Nc1nc2ccsc2c(=O)s1)c1ccc(F)cc1	–	·	–	3.8	–	–	–	?	–	0.011	–	–
CC1C(=O)N(c2ccc(S(=O)(=O)N(C)C)cc2)C1(/C=C/c1ccccc1)C(=O)NC1CCCC1 (stereo unspecified)	–	–	–	–	–	–	·	·	·	·	·	·
COC(=O)c1ccccc1NC(=O)c1ccc(COc2cccc3ccccc23)o1	–	–	·	–	–	–	·	·	·	·	·	·
Fc1cccc(Cl)c1CSc1nnc(CNc2ccccc2)o1	–	–	–	-3.5	–	–	–	–	–	0.0058	0.014	?
CC(C)Cc1csc(NC(=O)c2ccc(Cl)cc2)c1C(=O)O	·	–	–	5.16	–	–	–	0.0319	–	0.0179	?	?
CCCN=C1N/C(=C\c2ccco2)C(=O)N1c1ccccc1	–	–	·	–	–	–	·	·	·	·	·	·
O=C(Nc1ccc2nc3n(c(=O)c2c1)CCCC3)c1cc([N+](=O)[O-])ccc1F	·	–	–	-3.05	–	–	–	–	–	?	–	–
O=S(=O)(c1ccc(F)cc1)N1CCn2c(nc3ccccc32)C1	·	–	·	·	–	–	·	·	·	·	·	·
O=C(NNC(=S)Nc1ccc(Cl)c(Cl)c1)c1ccccn1	–	–	–	11.1	–	–	0.0131	0.0369	–	0.0186	0.0512	0.0117
O=C(NC1CCN(Cc2ccccc2)C1)c1cc(COc2ccc(F)cc2F)on1 (stereo unspecified)	–	–	–	·	–	–	–	–	?	–	–	–
SMILES	ROMK primary	RAM inhibit	S1P3 antag	Cl transport mod	S1P4 agonist	S1P4 antag	KCC2 sec1	KCC2 bumet counter	KCC2 secondary2	HEK293 Tl flux	KCC2 retest ouab	HEK293 Tl flux2
O=C(CSc1nnc(Cc2ccccc2)o1)c1ccc(F)cc1	·	·	–	-4.3	–	–	–	?	0.022	–	?	–
Cc1ccccc1C(=O)NNC(=O)c1ccc(Br)cc1	·	–	–	–	–	–	·	·	·	·	·	·
CNC(=S)N/N=C/c1c(C)cccc1Cl	·	·	–	4.4	–	–	–	0.017	–	0.0085	?	–
CC(C)COC(=O)NC1c2ccccc2Oc2ccccc21	–	·	–	–	–	–	·	·	·	·	·	·
O=C(NNS(=O)(=O)c1ccc(Cl)cc1)c1sccc1-n1cccc1	·	–	·	·	–	–	·	·	·	·	·	·
COc1ccc(Cn2nnnc2C(CC(C)C)N2CCN(c3ccccc3)CC2)cc1 (stereo unspecified)	–	–	–	·	–	–	–	–	–	–	–	–

Screening results deposited in PubChem BioAssay by several laboratories.
